Most compounds without a hit are left out; they make up all but 2.3% or so of the library.
Mcl1 Noxa PPI: Mcl-1/Noxa binding inhibitors, primary screen, biochemical, TR-FRET, 1536-well. TR-FRET Mcl-1/Noxa peptide binding, 2 h. AID 1022, 2008. Induced myeloid leukemia cell differentiation protein Mcl-1 (Homo sapiens), Q07820. 220,000 tested, 1.5% active. inhibition, % at 21.7 µM;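 active = compounds that cut the protein-peptide binding signal by more than 50% relative to plate controls in a single-dose test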;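 note: His-tagged Mcl-1 with rhodamine Noxa BH3 peptide and terbium anti-His antibody; 0% = Mcl-1 plus Noxa peptide wells and 100% = peptide-only wells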
Target sequence (Q07820 whole entry, looked up): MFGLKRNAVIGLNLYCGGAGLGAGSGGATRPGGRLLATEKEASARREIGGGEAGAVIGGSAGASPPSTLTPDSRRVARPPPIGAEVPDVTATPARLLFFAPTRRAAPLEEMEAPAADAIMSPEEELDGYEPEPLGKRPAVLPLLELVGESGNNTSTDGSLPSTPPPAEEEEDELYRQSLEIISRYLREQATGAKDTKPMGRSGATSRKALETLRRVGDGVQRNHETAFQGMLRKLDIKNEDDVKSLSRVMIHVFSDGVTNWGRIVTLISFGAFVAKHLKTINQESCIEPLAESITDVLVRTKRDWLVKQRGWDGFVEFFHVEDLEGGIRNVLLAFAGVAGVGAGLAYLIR
MCL1 BIM primary: inhibitors of MCL1 binding to BIM-BH3, primary screen, biochemical, fluorescence polarization | GST-MCL1 / FITC-Bim-BH3 fluorescence polarization | AID 2057, 2009 | 320,000 tested, 0.68% active | inhibition, % at 10.9 µM;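 active = inhibition above the mean inhibition of all tested compounds plus 3 SD, set per campaign, cut at about 40% in these data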;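 note: 0% = DMSO wells and 100% = unlabeled Bim-BH3 peptide control; higher means more loss of mP so more displacement of Bim peptide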
Bcl-xL primary: inhibitors of human Bcl-xL, primary screen, biochemical, fluorescence polarization, HTS. Bcl-2-like protein 1 (Homo sapiens), Q07817. GST-Bcl-xL / FITC-Bim BH3 peptide fluorescence polarization. inhibition, % at 10.9 µM. 320,000 tested, 0.7% active. AID 2129, 2009;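 active = inhibition above the mean of all tested compounds plus 3 SD, cutoff set per campaign, cut at about 30% in these data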;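 note: 0% = DMSO wells and 100% = unlabeled Bim-BH3 peptide competitor; inhibitors lower millipolarization by displacing the labeled peptide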
Target sequence (Q07817 whole entry, looked up): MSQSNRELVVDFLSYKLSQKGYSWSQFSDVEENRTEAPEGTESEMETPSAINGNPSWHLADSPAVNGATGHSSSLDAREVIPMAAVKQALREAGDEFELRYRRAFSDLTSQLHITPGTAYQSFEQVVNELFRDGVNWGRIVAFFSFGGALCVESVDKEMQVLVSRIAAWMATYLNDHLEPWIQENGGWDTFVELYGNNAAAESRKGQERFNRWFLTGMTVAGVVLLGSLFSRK
GLD-1 TGE inh: GLD-1/TGE RNA complex disruptors, primary screen, biochemical, fluorescence polarization. inhibition, % at 5.96 µM. 320,000 tested, 0.44% active. purified GLD-1 + fluorescein TGE RNA;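 active = percent inhibition above a per-plate cutoff, the plate mean of test compounds plus 3 SD, cut at about 30% in these data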;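 note: 0% = DMSO wells with GLD-1 and probe and 100% = wells lacking GLD-1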
Mcl1-Bid inh: Mcl-1/Bid binding inhibitors, primary screen, biochemical, TR-FRET, 1536-well; Induced myeloid leukemia cell differentiation protein Mcl-1 (Homo sapiens), Q07820; TR-FRET Mcl-1/Bid-Dy647 peptide binding; inhibition, % at 21.7 µM; 220,000 tested, 0.97% active; AID 1021, 2008;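 active = compounds that cut the binding signal by more than half at the single screening dose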;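 note: His-tagged Mcl-1 with europium anti-His antibody binding Bid BH3 peptide; 0% = Mcl-1 plus peptide wells and 100% = peptide-only wells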
Bim-Mcl-1: inhibitors of Bim peptide binding to Mcl-1, primary screen, biochemical, bead-based flow cytometry, multiplex; Induced myeloid leukemia cell differentiation protein Mcl-1 (Homo sapiens), Q07820; Bim peptide-Mcl-1 binding; inhibition, % at 10 µM; 190,000 tested, 0.1% active; AID 1009, 2008; in the data active = inhibition above about 40%;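 note: 0% = no compound tracer wells and 100% = peptide blocker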
Bcl-xL conf: Bcl-xL inhibitors blocking Bim BH3 binding, confirmation, counter-screen for MCL1 inhibitor project, biochemical, fluorescence polarization; shares compounds with MCL1 BIM primary; GST-Bcl-xL / FITC-Bim BH3 peptide FP binding; inhibition, % at 10.9 µM; 1,700 tested, 54% active; AID 2166, 2009;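 active = inhibition above a cutoff equal to the mean inhibition of all tested compounds plus 3 SD, cut at about 30% in these data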;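 note: 0% = DMSO wells and 100% = unlabeled Bim BH3 control peptide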
MCL1 inh confirm: inhibitors of MCL1 binding to BIM-BH3, confirmation, biochemical, fluorescence polarization, triplicate | shares compounds with MCL1 BIM primary | GST-MCL1 / FITC-Bim-BH3 fluorescence polarization | inhibition, % at 10.9 µM | 1,700 tested, 61% active | AID 2168, 2009;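 active = inhibition above the average of all tested compounds plus 3 SD, cut at about 40% in these data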;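 note: 0% = DMSO wells and 100% = unlabeled Bim-BH3 control peptide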
The depositor's hits bear a star; . = no result given; + = active, no number.

SMILES | Mcl1 Noxa PPI | MCL1 BIM primary | Bcl-xL primary | GLD-1 TGE inh | Mcl1-Bid inh | Bim-Mcl-1 | Bcl-xL conf | MCL1 inh confirm
CCOc1ccc(N2CSC3=C(C#N)C(c4ccco4)CC(=O)N3C2)cc1 (stereo unspecified) | 49.0 | 77.7* | 28.4 | 19.3 | -38.3 | -2.0 | 24.6 | 62.8*
C=CCn1c(SCC(=O)NCc2ccco2)nc2sc3c(c2c1=O)CCCC3 | 5.3 | 1.0 | -0.2 | 6.5 | -3.8 | 2.0 | . | .
CC(C)(C)NC(=O)C(c1ccc(O)cc1)N(C(=O)CCC(=O)Nc1ccccn1)c1ccc(F)cc1 (stereo unspecified) | . | 1.5 | 1.5 | -6.1 | . | . | . | .
CNS(=O)(=O)c1cc(NC(=O)c2cncn2-c2ccccc2)ccc1C | . | 2.8 | 3.0 | 0.0 | . | . | . | .
O=C1CCN(Cc2ccccc2)C=C1c1cccc(O)c1 | . | . | . | 5.0 | . | . | . | .
O=C(CN1C(=O)/C(=C2\SC(=S)N(CCS(=O)(=O)O)C2=O)c2ccccc21)Nc1cccc(Br)c1 | . | 102.7* | 20.6 | 0.2 | . | . | 25.6 | 94.4*
COc1ccc(NC(=O)CN2CCN(C(=O)N3CCOCC3)CC2)cc1 | . | -2.4 | 1.0 | -5.6 | . | . | . | .
COc1ccc(OCCC(=O)OCC(=O)NCc2ccco2)cc1 | 46.1 | 17.3 | 9.0 | 8.4 | -73.9 | -1.0 | . | .
CCC(=O)N1CCN(CCN=CC2=C(O)CC(c3ccc(OC)cc3)CC2=O)CC1 (stereo unspecified) | -3.5 | -1.2 | -2.3 | -3.4 | -10.8 | -3.0 | . | .
CSc1nsc(/C=C/Nc2ccc(O)cc2C)c1C#N | 55.4* | 49.0* | 60.2* | 70.6* | -29.3 | -3.0 | 43.3* | 8.4
CCOC(=O)N1CCN(C(=O)c2cccc(F)c2)CC1 | 16.1 | 1.5 | 6.6 | 1.9 | -20.5 | 1.0 | . | .
O=C(Nc1ccc(N2CCN(C(=O)c3cccs3)CC2)cc1)c1ccc(Br)o1 | . | 1.2 | 3.2 | 7.2 | . | . | . | .
CC1=CC2=C(OC1N(C)C)c1cccc3cccc(c13)C2=O (stereo unspecified) | 13.3 | 142.9* | 122.4* | 110.4* | -4.9 | 4.0 | 35.6* | 38.6
O=C(CSc1nnc(CNC(=O)c2ccccc2F)o1)NC1CCCC1 | . | 0.6 | -1.6 | 1.1 | . | . | . | .
O=C(/C=C/c1ccco1)N(c1ccccn1)c1ccccn1 | 61.6* | 56.5* | 24.0 | 9.6 | -66.5 | 3.0 | 22.2 | 52.7*
CN(C)c1ccc(O)c2c1CC1CC3[C@@H](N(C)C)C(=O)C(C(N)=O)=C(O)[C@]3(O)C(=O)C1=C2O (stereo partly specified) | 28.1 | 60.9* | 14.5 | 3.4 | -12.1 | -3.0 | 25.7 | 67.2*
CN(C(=O)COC(=O)c1ccc(Br)c(S(=O)(=O)N2CCOCC2)c1)C1CCCCC1 | . | . | . | 6.1 | . | . | . | .
Cc1ccc(-c2ccccc2NC(=O)CS(=O)CC(=O)Nc2ccc(C)c(Cl)c2)o1 (stereo unspecified) | . | 140.6* | 119.1* | 140.1* | . | . | 11.0 | 15.3
CC1CCCCN1C(=O)Cn1nnc(-c2cccnc2)n1 (stereo unspecified) | 16.2 | 91.3* | 84.7* | 73.8* | -9.6 | -2.0 | 72.9* | 110.3*
CCc1nnc(NC(=O)c2cc(-c3ccco3)nc3ccccc23)s1 | 82.1* | 51.2* | 24.4 | 5.9 | -31.4 | 1.0 | 31.6* | 72.3*
Cc1ccc(NC(=O)Cn2cccc2)cc1C | -7.5 | 2.5 | 3.4 | 4.0 | -28.1 | 0.0 | . | .
Cc1cccc(NC(=O)C2CCCN(C(=O)Nc3ccc(F)cc3)C2)c1 (stereo unspecified) | . | 0.8 | -0.3 | 7.8 | . | . | . | .
Cc1ccc(NC2=C(Cl)C(=O)c3ccccc3C2=O)cc1 | 19.8 | 0.6 | 4.7 | 5.5 | -2.7 | 23.0 | . | .
COC(=O)CCC(=O)OC1(C)C(=O)C2=CN(CCN3CCOCC3)C(c3ccc(OC)cc3)=CC2=C(Br)C1=O (stereo unspecified) | 18.2 | 20.7 | 23.8 | 15.5 | -78.7 | . | . | .
CCN(CC)c1ccc2c(-c3ccc(S(=O)(=O)O)cc3S(=O)(=O)[O-])c3ccc(=[N+](CC)CC)cc-3oc2c1 | . | + | + | 155.1* | . | . | + | +
SMILES | Mcl1 Noxa PPI | MCL1 BIM primary | Bcl-xL primary | GLD-1 TGE inh | Mcl1-Bid inh | Bim-Mcl-1 | Bcl-xL conf | MCL1 inh confirm
COc1cccc(NC(=O)CN(C)C(=O)Cn2c(=O)oc3ccccc32)c1 | . | 2.3 | -2.4 | 3.8 | . | . | . | .
C[C@H](CO)N1C[C@H](C)[C@@H](CN(C)S(=O)(=O)c2ccc(F)cc2)Oc2ccc(NC(=O)Cc3ccccc3)cc2C1=O | . | . | . | 4.4 | . | . | . | .
CC(C)(C)OC(=O)NC(Cc1ccccc1)C(=O)N1CCC(C(=O)NCC(=O)Nc2ccc(F)cc2)CC1 (stereo unspecified) | . | 122.0* | 105.2* | 57.1* | . | . | 111.3* | 141.4*
O=C(Cc1ccccc1)Nc1ncccn1 | . | -7.0 | -1.2 | 0.9 | . | . | . | .
CCOc1cccc(-c2c(C(=O)N/N=C/c3ccsc3)nnn2-c2nonc2N)c1 | . | 4.7 | 1.7 | 5.3 | . | . | . | .
C=CCn1c(O)c(N=NC(=O)c2ccccc2NS(=O)(=O)c2cccs2)c2ccccc21 | 16.3 | 49.5* | 3.4 | 4.1 | -11.8 | 10.0 | 78.8* | 120.2*
CC1CN(C(=O)c2cc(-c3ccc(Cl)s3)nc3ccccc23)CC(C)O1 (stereo unspecified) | . | 6.0 | 6.4 | 2.6 | . | . | . | .
CCOCCCn1c(=NC(=O)c2cccs2)c(C#N)cc2c(=O)n3ccccc3nc21 | 20.2 | 97.4* | 90.8* | 54.6* | -9.4 | . | 62.0* | 74.9*
O=c1[nH]c(=S)[nH]c2nc(-c3ccccc3)cnc12 | . | 16.8 | 13.4 | 4.2 | . | . | . | .
COc1ccc(C(CC(=O)N2CCCC2)c2c(OC)cc(OC)c3c(-c4ccccc4)cc(=O)oc23)cc1 (stereo unspecified) | 86.5* | 42.6* | 3.8 | -5.4 | -111.0 | . | 8.3 | 34.0
Cc1ccc2nc(-c3ccc(O)c(O)c3)cn2c1 | . | 40.0* | 22.6 | 9.4 | . | . | 60.6* | 82.3*
Cc1ccc(N2C(=O)[C@@H]3[C@H](C2=O)C2CCCN2[C@@H]3C(=O)c2ccccc2)cc1 (stereo partly specified) | 24.4 | 81.0* | 77.9* | 48.0* | -7.6 | 0.0 | 63.7* | 75.7*
CCn1c(/N=C/c2ccc(OC)cc2O)nc2ccccc21 | . | -3.1 | -2.8 | -2.9 | . | . | . | .
CC1(C)CC(=O)C(C=Nc2ccc(C(=O)c3ccccc3)cc2N=CC2=C(O)CC(C)(C)CC2=O)=C(O)C1 | -17.1 | 79.9* | 67.5* | 104.5* | -37.7 | 0.0 | 5.5 | 16.5

Assay outcomes from PubChem.
